# Only some compounds are listed: those with a hit (about 5.7% of all), similar ones and a draw of the others.
# Nrf2 block: Nrf2 qHTS screen for inhibitors. hit rate 2.1% among 360,000. Potency, µM (titrated, usually from 46 µM), for the others: at the top dose activity change, negative = inhibition, usual class: inhibitors. AID 504444, 2011. A549 ARE-Fluc reporter, luciferase luminescence, 18-24 h; further: potency means the concentration at half of the fitted maximal effect; nearly all actives have a fitted effect of over 60% in size
#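 A549 ARE_Fluc cells (5000/well, 5% FBS OPTI-MEM) pre-incubated 2 h, then treated with compounds 18-24 h at 37C/5% CO2 in concentration-response. CellTiter-Fluor viability read first; BugLite luciferase luminescence after 15 min at room temperature gives Nrf2 activity.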
# A549 tox: Nrf2 qHTS screen for inhibitors: counterscreen for cytotoxicity. hit rate 0.16% among 390,000. Potency, µM (titrated, usually from 46 µM), for the others: at the highest dose activity change, negative = cytotoxicity, hits mostly inhibitors. A549 ARE-Fluc cells, CellTiter-Fluor viability, 18-24 h; further: potency means the concentration at half of the fitted maximal effect
#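 Cytotoxicity counterscreen: CellTiter-Fluor fluorescence was measured in A549 ARE_Fluc cells after 18-24 h of compound exposure in a concentration series. The subsequent BugLite luminescent read reports ARE-luciferase activity.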
# PI4K2A block: qHTS for small molecular inhibitors of PI4K2A | hit rate 0.13% among 420,000 | purified PI4K2A, ADP-Glo luminescence, 1 h; stronger effect = lower value | activity change, negative = inhibition, % at 76.9 µM | Phosphatidylinositol 4-kinase type 2-alpha (Homo sapiens), Q9BTU6; in the data active means activity change below about -50%; inconclusive means mostly about -30% to -49%;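 further: -100% = wells without enzyme as full effect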
# Target sequence (Q9BTU6 whole entry, looked up): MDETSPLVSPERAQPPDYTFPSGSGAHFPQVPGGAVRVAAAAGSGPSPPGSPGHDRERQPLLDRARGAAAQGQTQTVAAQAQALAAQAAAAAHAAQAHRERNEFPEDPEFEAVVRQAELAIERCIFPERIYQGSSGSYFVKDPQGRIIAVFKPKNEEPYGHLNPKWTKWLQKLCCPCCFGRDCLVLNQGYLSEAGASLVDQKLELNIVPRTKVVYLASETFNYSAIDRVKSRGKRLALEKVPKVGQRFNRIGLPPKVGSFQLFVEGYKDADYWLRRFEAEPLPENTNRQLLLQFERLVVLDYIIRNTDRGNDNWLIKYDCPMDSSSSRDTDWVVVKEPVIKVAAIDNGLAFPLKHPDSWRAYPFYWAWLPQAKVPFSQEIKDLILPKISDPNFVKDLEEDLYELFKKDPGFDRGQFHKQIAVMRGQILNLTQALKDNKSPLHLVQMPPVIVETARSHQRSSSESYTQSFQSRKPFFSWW
#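 ADP-Glo luminescence measured ADP generated by PI4K2A enzyme (4 ug/mL before mixing) with 1.2 mM PI substrate (pre-mix) and 300 microM ATP (pre-mix). Tris pH7.5 buffer with MgCl2, Triton X-100; 1 h reaction at ambient temperature.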
# KB-V1 MDR tox: qHTS assay for MDR1-selective chemotherapeutics: Primary screen using the drug-selected MDR subline cells KB-V1 | KB-V1 MDR cells viability, CellTiter-Glo, 72 h | Potency, µM (highest dose often 46.1 µM), most hits filed as cytotoxic | AID 1347076, 2019 | hit rate 3.4% among 400,000; further: potency means the concentration at half of the fitted maximal effect; nearly all actives have a fitted effect of over 60% in size
#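 Following 72 h at 37 degrees C with compound, KB-V1 cell viability was read by CellTiter-Glo luminescence, medium being phenol-red-free DMEM plus 10% FBS; concentration-response parameters came from normalized, curve-fitted qHTS data.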
# KB-3-1 cytotox: qHTS assay for MDR1-selective chemotherapeutics: Primary screen using the parental adenocarcinoma cell KB-3-1 | hit rate 1.4% among 400,000 | Potency, µM (top dose mostly 46.1 µM), hits mostly cytotoxic | KB-3-1 viability, CellTiter-Glo ATP luminescence, 72 h; further: potency means the concentration at half of the fitted maximal effect; nearly all actives have a fitted effect of over 60% in size
#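 KB-3-1 cells, DMEM (no phenol red) + 10% FBS; compound by pin transfer, 72 h, 37 °C. Readout: CellTiter-Glo luminescence after 10 min. Data normalized, curve-fitted.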
# Giardia killer: Small Molecules that selectively kill Giardia lamblia: qHTS. Giardia lamblia trophozoite viability. activity change, % at 7.66 µM, hits read low. hit rate 0.15% among 340,000. AID 540267, 2011; in the data active means activity change below about -80%; inconclusive means between about -30% and that limit;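 further: parasites exposed to compound for two days anaerobically before the ATP read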
#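 Giardia trophozoites, 100 cells per well, were exposed to compounds for 48 hrs at 37 deg C under anaerobic conditions; viability was then read as ATP content by bioluminescence after 15-30 min at room temperature.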
# An asterisk follows results filed as active; i = inactive; ? = inconclusive; . = not tested or not shown; [ ] = remark or other dose. Unless noted, the call rests on the fitted dose curve; in most records, active means well fitted curve in the direction sought with a large enough effect; inconclusive means small, poorly fitted or top-dose-only effect, or another doubt; inactive means no such curve, though single readings can be large; an effect the other way counts as inactive or inconclusive. Unless noted, on the % scale 0 is the no-effect control and ±100 the full control effect.
SMILES,Nrf2 block,A549 tox,PI4K2A block,KB-V1 MDR tox,KB-3-1 cytotox,Giardia killer
COc1ccc(CNC(=O)c2ccc(NC(=O)N3CCSc4ncccc43)cc2)c(OC)c1,?,10%,3,i,i,.
COc1ccc(C(=O)Oc2c(CN3CCOCC3)cc(Cl)c3cccnc23)cc1,-1%,-17%,0,?,10µM*,-12
O=C(O)c1cccc(NC(=O)c2cccc(S(=O)(=O)N3CCc4ccccc43)c2)c1,10%,10%,5,i,i,-2
CN(C)c1ccc(C=Nc2cnc3ccccc3c2)cc1,.,.,.,i,i,.
COc1ccc(C2(OC)Oc3cc(OC)ccc3C(=O)C2(O)OC)cc1 (stereo not given),6%,-8%,22,2.9µM*,?,1
CCCCn1c(NCc2cc(Cl)ccc2O)nc2ccccc21,.,0%,0,13µM*,?,.
O=C(NNc1ncc(C(F)(F)F)cc1Cl)c1ccc(Cl)c(Cl)c1,3%,1%,-5,i,i,-6
Cc1nnc(Sc2cc(NCCCO)c([N+](=O)[O-])c3nonc23)s1,1%,1%,?,i,i,-13
O=C1C2CCCN2C(=O)N1CCCCN1CCN(c2cccc(Cl)c2)CC1 (stereo not given),?,-2%,-1,8.2µM*,i,17
O=C(NN=Cc1ccc(O)cc1)c1cc(-c2ccc(Cl)cc2)n[nH]1,.,.,4,.,.,.
Cc1ccc(S(=O)(=O)N2CCCCC2)cc1NC(=O)CNC(C)c1ccc(Cl)c(Cl)c1 (stereo not given),?,?,-3,i,15µM*,20
COc1ccc(-c2cc(C(=O)N(C)CC(=O)Nc3ccccc3Br)c3ccccc3n2)cc1OC,-26%,?,3,9.2µM*,i,-25
O=C(NCCCc1nc2ccccc2n1Cc1ccccc1Cl)c1ccco1,2%,-3%,-2,?,i,.
N#Cc1cnc2nc1NCCCCCCC2,.,.,-6,5.2µM*,?,.
C=CCn1c(N)c(C(=O)OC(C)(C)C)c2nc3ccccc3nc21,-2%,3%,1,i,i,30
COc1cc(CCC(=O)Nc2ccc(Cl)c(C(F)(F)F)c2)cc(OC)c1OC,?,?,-4,16µM*,i,-14
Cc1csc2nc(O)c(C(=O)NCCC3=CCCCC3)c(=O)n12,-29%,-7%,-5,9.2µM*,i,-13
Cc1ccccc1NC(=O)/C=C/c1ccc([N+](=O)[O-])s1,?,?,-6,?,?,15
COc1cccc(N2CCN(C(=O)c3ccc(CS(=O)Cc4ccc(Cl)cc4)o3)CC2)c1 (stereo not given),?,0%,-3,16µM*,i,3
Cc1ccccc1N1CCN(CCc2nnc3n2CCCC3)CC1,.,.,-1,.,.,.
Cc1sc2ncn(CC(=O)Nc3cccc(C(F)(F)F)c3)c(=O)c2c1S(=O)(=O)N1CCN(C)CC1,4%[9.27 µM],1%,4,i,i,.
O=C(c1ccc(COc2ccc(Cl)cc2)o1)N1CCN(Cc2ccc3c(c2)OCO3)CC1,23µM*,-20%,-1,10µM*,i,-2
CN(CCc1ccccn1)C(=O)Cn1nc(-c2ccccc2)ccc1=O,.,.,-1,.,.,.
CCNC(=S)N1N=C2c3ccccc3CCC2C1c1ccc(F)cc1 (stereo not given),-13%,-16%,-2,21µM*,?,2
CCC(C)c1ccc(S(=O)(=O)N2CCN(C(=O)c3ccc(Cl)c(S(=O)(=O)N4CCOCC4)c3)CC2)cc1 (stereo not given),10µM*,-10%,-1,i,?,0
SMILES,Nrf2 block,A549 tox,PI4K2A block,KB-V1 MDR tox,KB-3-1 cytotox,Giardia killer
C#CCOCCOCCOCCNc1nc(N2CCN(C(=O)CCCCCCCCCCNC(=O)[C@@H](CCSC)n3cc(CCO)nn3)CC2)nc(N2CCN(C(=O)CCCCCCCCCCNC(=O)[C@H]([C@@H](C)CC)n3cc(CCCCN=C(N)N)nn3)CC2)n1,?,?,2,?,16µM*,-8
COc1ccc(CCNC(=O)c2ccc3c(c2)CCN3S(C)(=O)=O)cc1,-17%,3%,7,i,i,.
Cc1cc(C)cc(C(=O)OCCN(C)C2CN(Cc3cn(Cc4cccc(F)c4)nn3)S(=O)(=O)C2)c1 (stereo not given),.,.,-5,.,.,.
CC1=CC2=NC(=O)/C(=C\c3ccc(-c4cccc(Cl)c4)o3)C(=N)N2O1,6%,-7%,3,?,4.1µM*,19
O=C(NNC1=Nc2ccccc2SC1)c1ccc(F)cc1,23µM*,-20%,1,i,?,-20
Cc1ccc(C)c(N2CCN(C(=O)c3ccc4nsnc4c3)CC2)c1,-27%,-12%,2,8.2µM*,12µM*,46
Cc1cc(C)n2nc(SCC(=O)N3CCN(c4ccc(F)cc4)CC3)nc2n1,-10%,7%,0,i,i,-9
CN(Cc1nc(Cc2ccccc2F)no1)CC1(N2CCOCC2)CCCCC1,2%,1%,3,i,i,20
Cc1nn(C)c(C(=O)Nc2ccn(Cc3ccccc3F)n2)c1[N+](=O)[O-],-2%,-3%,6,26µM*,i,5
Cc1ccccc1C(=O)NC1CCCCN(Cc2cccc(F)c2)C1=O (stereo not given),.,.,-4,.,.,.
C=CCN1CC(c2nc3ccccc3n2Cc2ccccc2)CC1=O (stereo not given),17%,-7%,-3,12µM*,i,10
COc1ccc(/C=C/C(=O)c2ccccc2O)cc1CN1CCOCC1,-4%,-27%,2,i,?,-3
CC(=O)NC(CCc1ccc(Cl)c(Cl)c1)c1cccc(O)c(=O)c1 (stereo not given),.,.,-8,8.2µM*,?,.
O=C(NCC1CCCO1)c1cccc(S(=O)(=O)N(Cc2ccccc2)c2ccccc2)c1 (stereo not given),-9%,7%,4,8.2µM*,i,0
CCCCCNc1nc(N2CCCC2)c2c(c1C#N)CCN(C)C2,6%,-8%,-8,23µM*,?,14
CCCNC(=O)C1CCC(Cn2c(=O)c3sccc3n(CC(=O)NCc3cccc(OC)c3OC)c2=O)CC1 (stereo not given),-27%,-1%,3,i,i,.
Cn1c(SCc2ccccc2)nc2ccsc2c1=O,16µM*,-4%,5,?,i,-7
O=C(CCCl)Nc1cccc2cccnc12,1%,-12%,.,.,.,3
